ADAM17 inh: ADAM17 inhibitors, primary screen, biochemical, QFRET. Disintegrin and metalloproteinase domain-containing protein 17 (Homo sapiens), P78536. recombinant ADAM17, EDANS/DABCYL FRET peptide cleavage. inhibition, % at 6.95 µM. 370,000 tested, 0.83% active;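 active means inhibition above the mean of compounds lying between control limits plus 3 SD, set per campaign, cut at about 8.5% in these data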
NR3A LBD binder: binders of NR3A ligand-binding domain, primary screen, biophysical, differential scanning fluorimetry, uHTS; AID 1259313, 2017; 340,000 tested, 2.5% active; Tm shift relative to glycine control, % at 25 µM; Glutamate receptor ionotropic, NMDA 3A (GRIN3A) ligand-binding domain; NR3A LBD differential scanning fluorimetry, Tm shift; 0% = protein alone, 100% = glycine-bound protein;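 active means melting temperature shift of at least 10% of the positive control shift, at one fixed dose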
proKLK7 act: proKLK7 zymogen activators, primary screen, biochemical, fluorescence intensity; activation, % at 7 µM; purified proKLK7, EDANS-DABCYL substrate fluorescence; 100% is mature enzyme control, 0% vehicle; 370,000 tested, 0.9% active; Kallikrein-7 (Homo sapiens), P49862; AID 652039, 2013;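 active means activation above the mean of all tested compounds plus 3 SD, computed per campaign excluding outliers beyond control limits, cut at about 13% in these data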
FAS-TE inh: FAS thioesterase domain inhibitors, primary screen, biochemical, fluorescence intensity, uHTS; Fatty acid synthase (Homo sapiens), P49327; recombinant FAS-TE, OMFH fluorogenic substrate, fluorescence endpoint; inhibition, % at 15 µM; 360,000 tested, 0.67% active; AID 602261, 2012;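 active means compounds whose normalised, plate-corrected inhibition of enzyme fluorescence in the single-dose primary screen is 50% or more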
ADAM10 inh: human ADAM10 inhibitors, primary screen, biochemical, QFRET, HTS. recombinant ADAM10, EDANS/DABCYL FRET peptide cleavage, 3 h. inhibition, % at 7 µM. 370,000 tested, 0.62% active;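 active means inhibition above a per-campaign cutoff equal to the mean of compounds falling between control-based bounds plus 3 SD, cut at about 20% in these data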
Hits are given with their value. Only some compounds are listed: those with a hit (about 4.6% of all), similar ones and a draw of the others.

What do the screens show for `COC(=O)CNC(=O)CNC1(C(=O)NCCc2c[nH]c3ccccc23)CCCCC1`?
ADAM17 inh: inactive; ADAM10 inh: inactive

What do the screens show for `COc1ccccc1NC(=O)Nc1nc(CC(=O)Nc2ccc(N(C)C)cc2)cs1`?
ADAM17 inh: inactive; NR3A LBD binder: 24; proKLK7 act: inactive; FAS-TE inh: inactive; ADAM10 inh: inactive

How did COC(=O)[C@]12C[C@H](CC(=O)NCCCCc3ccccc3)C(=O)N(Cc3ccccc3)C1=C[C@H](C(C)(C)C)O[C@@H]2C do in these assays?
ADAM17 inh: inactive; proKLK7 act: inactive; ADAM10 inh: inactive

Results for C=C(C)CNC(=S)NNC(=O)CCn1c2ccccc2c2ccccc21 ?
ADAM17 inh: inactive; NR3A LBD binder: inactive; proKLK7 act: inactive; FAS-TE inh: inactive; ADAM10 inh: inactive

How did O=C(c1cc2c(s1)-c1ccccc1S(=O)(=O)C2)N1CCCC1 do in these assays?
ADAM17 inh: inactive; NR3A LBD binder: inactive; proKLK7 act: inactive; FAS-TE inh: inactive; ADAM10 inh: inactive

What do the screens show for `O=C(Nc1ccc(Cl)c(Cl)c1)Oc1ccc(NC(=O)c2ccco2)cc1`?
ADAM17 inh: inactive; NR3A LBD binder: 27; proKLK7 act: inactive; FAS-TE inh: inactive; ADAM10 inh: inactive

How did CCCC(=O)Nc1ccc2c(c1)C(=O)N(C)[C@H]1CC[C@@H](CC(=O)OC)O[C@@H]1CO2 do in these assays?
ADAM17 inh: inactive; proKLK7 act: inactive; ADAM10 inh: inactive

What do the screens show for `O=C(OCc1ccccc1)/C(=C/c1ccccc1Cl)NC(=O)c1ccco1`?
ADAM17 inh: inactive; NR3A LBD binder: 14.8; proKLK7 act: inactive; FAS-TE inh: inactive; ADAM10 inh: inactive

Results for O=C(N/N=C/c1c[nH]c2ccccc12)c1cc(Br)ccc1O ?
ADAM17 inh: inactive; NR3A LBD binder: 33.9; proKLK7 act: inactive; FAS-TE inh: inactive; ADAM10 inh: inactive

What do the screens show for `Cc1ccc(OCC(O)CNS(=O)(=O)c2ccccc2C(=O)O)cc1` (centres undefined)?
ADAM17 inh: inactive; NR3A LBD binder: 13.1; proKLK7 act: inactive; FAS-TE inh: inactive; ADAM10 inh: inactive

How did CCc1cc(=O)oc2c3c(cc(OCC(=O)Nc4cccnc4)c12)OC(C)(C)CC3 do in these assays?
ADAM17 inh: inactive; NR3A LBD binder: inactive; proKLK7 act: inactive; FAS-TE inh: inactive; ADAM10 inh: inactive

Results for COc1cc2c(cc1NC(=O)c1cncc(Br)c1)oc1ccccc12 ?
ADAM17 inh: inactive; NR3A LBD binder: 24; proKLK7 act: inactive; FAS-TE inh: inactive; ADAM10 inh: inactive

Results for Oc1ccccc1-c1nc2c3ccccc3c3ccccc3c2[nH]1 ?
ADAM17 inh: inactive; NR3A LBD binder: 37.3; proKLK7 act: inactive; FAS-TE inh: inactive; ADAM10 inh: inactive

How did O=C(Cc1cccs1)Nc1cccc(C(=O)Nc2ccc(C(=O)O)cc2)c1 do in these assays?
ADAM17 inh: inactive; NR3A LBD binder: 22.7; proKLK7 act: inactive; FAS-TE inh: inactive; ADAM10 inh: inactive

What do the screens show for `COc1ccc(C2SCCN2C(=S)Nc2cccc(Cl)c2)cc1` (centres undefined)?
ADAM17 inh: inactive; NR3A LBD binder: 16; proKLK7 act: inactive; FAS-TE inh: inactive; ADAM10 inh: inactive

How did O=S(=O)(c1sccc1Br)n1c(CN2CCOCC2)nc2ccccc21 do in these assays?
ADAM17 inh: inactive; proKLK7 act: inactive; ADAM10 inh: inactive

What do the screens show for `O=C(Nc1ccc(Br)cc1)c1cccn1-c1ncc(C(F)(F)F)cc1Cl`?
ADAM17 inh: inactive; NR3A LBD binder: 13; proKLK7 act: inactive; FAS-TE inh: inactive; ADAM10 inh: inactive

What do the screens show for `O=C(Nc1ccccc1)Nc1snnc1C(=O)Nc1cccc(O)c1`?
ADAM17 inh: inactive; NR3A LBD binder: 24.3; proKLK7 act: inactive; FAS-TE inh: inactive; ADAM10 inh: inactive

What do the screens show for `Cc1c(C#N)c(N)nc2c3c(sc12)NC(=O)CC3c1ccc(Cl)cc1` (centres undefined)?
ADAM17 inh: inactive; NR3A LBD binder: 13.5; proKLK7 act: inactive; FAS-TE inh: inactive; ADAM10 inh: inactive

What do the screens show for `COc1ccc(/C=C2\C(=O)ON=C2c2ccccc2)cc1`?
ADAM17 inh: inactive; NR3A LBD binder: 19; proKLK7 act: inactive; FAS-TE inh: inactive; ADAM10 inh: inactive

How did Cc1noc(NS(=O)(=O)c2ccc(NC(=O)CCN3C(=O)c4ccccc4C3=O)cc2)c1C do in these assays?
ADAM17 inh: inactive; NR3A LBD binder: 14; proKLK7 act: inactive; FAS-TE inh: inactive; ADAM10 inh: inactive

How did O=c1c2ccccc2[nH]c2ccc(O)cc12 do in these assays?
ADAM17 inh: inactive; NR3A LBD binder: inactive; proKLK7 act: inactive; FAS-TE inh: inactive; ADAM10 inh: inactive

Results for COC(=O)c1ccccc1NS(C)(=O)=O ?
ADAM17 inh: inactive; NR3A LBD binder: inactive; proKLK7 act: inactive; FAS-TE inh: inactive; ADAM10 inh: inactive

What do the screens show for `CC(C)C[C@H](NC(C)(C)C(=O)NC1CCCCC1)C(=O)NCC(c1ccccc1)c1ccccc1`?
ADAM17 inh: inactive; ADAM10 inh: inactive

What do the screens show for `C#CCOCCOCCOCCNc1nc(N2CCN(C(=O)CCCCCCCCCCNC(=O)[C@@H](CCC(=O)O)n3cc(CCCCCN)nn3)CC2)nc(N2CCN(C(=O)CCCCCCCCCCNC(=O)[C@H]([C@@H](C)CC)n3cc(CCCCCN)nn3)CC2)n1`?
NR3A LBD binder: 26; FAS-TE inh: inactive

What do the screens show for `CCOC(=O)Nc1ccc2c(C)cc(=O)oc2c1`?
ADAM17 inh: inactive; NR3A LBD binder: inactive; proKLK7 act: inactive; FAS-TE inh: inactive; ADAM10 inh: inactive

How did C#CCOCCOCCOCCNc1nc(N2CCOCC2)nc(N2CCN(C(=O)CCCCCCCCCCNC(=O)[C@@H](CCC(=O)O)n3cc(CCCCCN)nn3)CC2)n1 do in these assays?
ADAM17 inh: inactive; NR3A LBD binder: inactive; proKLK7 act: inactive; FAS-TE inh: inactive; ADAM10 inh: inactive

Results for COc1ccc(/C(N)=N/OC(=O)c2c(-c3ccccc3Cl)noc2C)cc1OC ?
ADAM17 inh: inactive; NR3A LBD binder: 18; proKLK7 act: inactive; FAS-TE inh: inactive; ADAM10 inh: inactive

What do the screens show for `Cc1cc(C(=O)N/N=C/c2c[nH]c3ccccc23)c(C)o1`?
ADAM17 inh: inactive; NR3A LBD binder: inactive; proKLK7 act: inactive; FAS-TE inh: inactive; ADAM10 inh: inactive

What do the screens show for `Cc1ccc(S(=O)(=O)Nc2ccccc2CNc2ccc(Br)cn2)cc1`?
ADAM17 inh: inactive; NR3A LBD binder: 14; proKLK7 act: inactive; FAS-TE inh: inactive; ADAM10 inh: inactive

What do the screens show for `COc1ccc(OC)c(N(CC(=O)Nc2ccccc2C(=O)NCc2ccco2)S(C)(=O)=O)c1`?
ADAM17 inh: inactive; NR3A LBD binder: 13; proKLK7 act: inactive; FAS-TE inh: inactive; ADAM10 inh: inactive

Results for O=C(c1ccc(F)cc1Cl)N1CCC(Oc2cccnc2)CC1 ?
ADAM17 inh: inactive; proKLK7 act: inactive; ADAM10 inh: inactive

How did O=C(Nc1nnc(-c2cccnc2)s1)c1cnc2ccccc2c1 do in these assays?
ADAM17 inh: inactive; proKLK7 act: inactive; ADAM10 inh: inactive

Screens (PubChem)
